TDP1 block: blocks human tyrosyl-DNA phosphodiesterase 1; recombinant TDP1, AlphaScreen DNA substrate cleavage; Q9NUW8; Potency, µM (titrated, usually from 130 µM), for inactives: at the top dose activity change, negative = inhibition, hits mostly inhibitors; 350,000 tested, 0.28% active; note: nearly all actives have a fitted effect of over 40% in size
Target sequence (Q9NUW8 whole entry, looked up): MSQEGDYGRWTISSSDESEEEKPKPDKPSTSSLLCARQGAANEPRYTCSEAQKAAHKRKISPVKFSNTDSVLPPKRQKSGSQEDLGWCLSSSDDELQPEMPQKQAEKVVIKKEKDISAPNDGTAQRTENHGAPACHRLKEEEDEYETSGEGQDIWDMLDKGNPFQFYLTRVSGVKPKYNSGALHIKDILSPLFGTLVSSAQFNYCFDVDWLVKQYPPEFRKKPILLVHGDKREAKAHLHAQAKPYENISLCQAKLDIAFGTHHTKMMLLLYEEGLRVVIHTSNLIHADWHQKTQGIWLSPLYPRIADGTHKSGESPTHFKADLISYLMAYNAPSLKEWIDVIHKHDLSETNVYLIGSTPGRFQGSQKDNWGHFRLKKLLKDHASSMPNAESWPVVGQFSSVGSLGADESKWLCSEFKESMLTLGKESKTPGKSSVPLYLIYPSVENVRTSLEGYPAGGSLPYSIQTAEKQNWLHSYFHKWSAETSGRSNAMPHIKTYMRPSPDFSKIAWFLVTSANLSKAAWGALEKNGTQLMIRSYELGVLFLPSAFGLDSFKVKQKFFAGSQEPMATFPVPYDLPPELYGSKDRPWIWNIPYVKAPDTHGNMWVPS
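E. coli-derived human Tdp1, 1 nM final. Cpd preinc 15 min RT; substrate 15 nM final, 5 min RT; AS bead mix 10 ug/ml final, 10 min RT. Signal loss = tyrosine-FITC cleavage. No-enzyme wells = max signal.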
TDP1 cell CPT: growth inhibition of DT40 Tdp1-/-;hTDP1 cells with camptothecin (screen for TDP1 inhibitors). AID 686979. 420,000 tested, 12% active. chicken DT40 Tdp1-/-;hTDP1 cells + 20 nM CPT, ATP luminescence, 48 h. Potency, µM (titrated, usually from 46.2 µM), without a hit: at the top dose activity change, negative = growth inhibition, actives largely listed as inhibitors; note: nearly all actives have a fitted effect of over 55% in size
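Chicken DT40 Tdp1-/- cells complemented with human TDP1, 400 cells/well, exposed to compounds plus 20 nM camptothecin for at least 48 h at 37 C; viability read as ATP content by CellTiter-Glo luminescence.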
RORg inh: inhibitors of mouse ROR gamma transcriptional activity | P51450 | Potency, µM (doses to about 53.6 µM), for the others: top-dose activity change, negative = inhibition, usual class: inhibitors | 310,000 tested, 5.4% active | Drosophila S2 Gal4-RORgamma UAS-luciferase reporter, 20 h; note: nearly all actives have a fitted effect of over 60% in size
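Read-out: Photinus luciferase luminescence; inhibitors lower reporter signal. Insect Schneider cells with Gal4-ROR gamma fusion under metallothionein promoter, UAS reporter; 700 uM final copper sulfate induction, 20 hr, ambient temperature.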
Gal4-VP16 FLuc: Gal4-VP16 reporter inhibition counter-screen. Drosophila S2 Gal4-VP16 UAS-luciferase, luminescence, 20 h. Potency, µM (top dose mostly 53.6 µM), without a hit: top-dose activity, negative = inhibition, usual class: inhibitors. 310,000 tested, 3.5% active. AID 2546;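 note: Gal4-VP16 expression switched on by copper sulfate through the metallothionein promoter; nearly all actives have a fitted effect of over 50% in size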
DT40 TDP1 no CPT: qHTS for Inhibitors of human tyrosyl-DNA phosphodiesterase 1 (TDP1): qHTS in cells in absence of CPT | DT40 Tdp1-/- hTDP1 cells, no CPT, ATP luminescence, 48 h | Potency, µM (highest dose often 46.2 µM), for inactives: top-dose activity change, negative = growth inhibition, hits mostly inhibitors | 420,000 tested, 15% active | AID 686978, 2013; note: nearly all actives have a fitted effect of over 55% in size
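Luminescent ATP content (CellTiter-Glo) served as the growth readout. Knockout chicken DT40 cells expressing human TDP1 were exposed to compounds without camptothecin for a minimum 48 hr at 37 °C.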
An asterisk follows results filed as active; ? = inconclusive; . = not tested or not shown; [ ] = another dose, or the depositor's remark. Shown are actives, neighbours in structure and some others; about 19% of the full set was active somewhere. Calls come from the whole dose curve; as a rule, active = well fitted curve in the direction sought with a large enough effect; inconclusive = small, poorly fitted or top-dose-only effect, or another doubt; inactive = no such curve, though single readings can be large; an effect the other way counts as inactive or inconclusive. % is set by controls: 0 for no effect and ±100 for the full control effect; potency is the fitted concentration of half-maximal effect.

SMILES	TDP1 block	TDP1 cell CPT	RORg inh	Gal4-VP16 FLuc	DT40 TDP1 no CPT
O=C(CCCN1C(=O)/C(=C\c2cccs2)SC1=S)NNC(=O)c1ccncc1	3%	-21%	-35%	?	-25%
CN(CCc1ccccc1)C(=O)c1ccc(NC(=O)Cc2cccc(NC(=O)C3CCN(S(=O)(=O)c4cccc([N+](=O)[O-])c4)CC3)c2)cc1	.	-24%	.	.	-28%
COC(=O)[C@H](Cc1ccccc1)NCCCn1cnc(C(=O)Nc2ccc(C)c(C)c2)n1	.	?	.	.	18µM*
CCOC(=O)C1CCCN(C(=O)CSc2nccn2C)C1 (configuration not stated)	1%	2%	-15%	12%	0%
COc1ccc(NS(=O)(=O)c2ccc3c(c2)CC(C)N3C(=O)C2CCC2)cc1OC (configuration not stated)	3%	1µM*	.	.	0.65µM*
CC1CN(Cc2ccccc2)C(=O)NC1=O (configuration not stated)	.	24%	.	.	5%
O=C1OC(c2ccccc2)Sc2ccccc21 (configuration not stated)	.	-1%	.	.	-5%
CCOC(=O)Cn1nnnc1CN(Cc1ccc(OC)cc1)Cc1cc2cc(C)cc(C)c2[nH]c1=O	-8%	23µM*	-4%[0.365 µM]	.	26µM*
Cc1cccnc1NC(=O)c1ccc([N+](=O)[O-])o1	3%	?	-37%	-23%	?
COc1ccc(S(=O)(=O)N2CCCC(C(=O)N3CCCCCC3)C2)cc1 (configuration not stated)	3%	?	0%	-9%	18µM*
Cc1c(C(=O)N2CCN(c3ccc(F)cc3)CC2)sc2ncnc(N3CCN(c4ccccn4)CC3)c12	9%	18µM*	44%	-23%	15µM*
Cc1cc(C(=O)CSc2n[nH]c(N)n2)c(C)n1C1CC1	6%	?	6%	12%	21µM*
COc1ccc(OCC(=O)N/N=C/c2ccc(OC)c(OC)c2C(=O)O)cc1	3%	-14%	1%	-10%	-2%
NS(=O)(=O)c1ccc(CCNC(=O)c2ccc(Cn3c(=O)[nH]c4ccccc4c3=O)cc2)cc1	0%	0%	-17%	-8%	0%
CCOC(=O)c1cnn(C)c1NC(=O)c1ccc([N+](=O)[O-])cc1	.	-1%	-4%	-20%	-17%
O=C(NCC(=O)N1CCN(c2ncccn2)CC1)c1ccccc1OC(F)F	1%	3%	.	.	-23%
CC(C)CC1C(=O)N(Cc2cn(CCC3OCCCO3)nn2)CCS(=O)(=O)N1Cc1ccc(-c2cccc(CO)c2)cc1 (configuration not stated)	.	-26%	.	.	?
Cc1ccc(SCC(=O)N2CCN(c3ccccn3)CC2)cc1	1%	-29%	-1%	2%	-12%
Cc1cc(C)n(CCC(=O)N/N=C/c2c(O)ccc3ccccc23)n1	-4%	5.8µM*	1.1µM*	?	4.6µM*
COc1cccc(OCc2nc3ncc(Br)cc3[nH]2)c1	5%	4.1µM*	41%	-28%	2.9µM*
COCCCNC(=S)Nc1ccc(C)cc1[N+](=O)[O-]	0%	-2%	-23%	1%	-1%
CCN(CC)S(=O)(=O)c1ccc(C(=O)NNC(=O)c2csc(N3CCOCC3)n2)cc1	7%	-3%	.	.	-19%
C[C@@H]1CC=C[C@H]2[C@H]1C(=O)N(Cc1ccccc1)[C@H]2c1ccc(-c2ccc(F)cc2)cc1F	-6%	16µM*	9%	2%	13µM*
CCc1ccccc1NCC(=O)Nc1ccc(Cl)c(C(F)(F)F)c1	0%	26µM*	10%[10 µM]	?	16µM*
COc1cc(CNc2ccc3[nH]c(=O)[nH]c3c2)ccc1OCc1ccc(C)cc1	.	?	-20%	?	?
SMILES	TDP1 block	TDP1 cell CPT	RORg inh	Gal4-VP16 FLuc	DT40 TDP1 no CPT
COc1ccc(NS(=O)(=O)c2cccc(C(=O)N3CCCCCCC3)c2)cc1	0%	?	.	.	15µM*
Cc1ccc2nc(/N=C(\N)NC(=O)N3c4ccccc4Sc4ccccc43)nc(C)c2c1	1%	?	6%	7%	9.2µM*
C/C(=N\Nc1nc2ccccc2s1)c1ccc(Br)s1	.	?	7.1µM*	?	?
COc1ccc(C(=O)Nc2ccc(O)c3ccccc23)cc1	.	?	.	.	26µM*
Cc1ccccc1/C=N/Nc1nc2ccccc2[nH]1	9%	?	7.1µM*	-93%	?
CCCCn1c(C(C)NC(=O)CCC)nc2ccccc21 (configuration not stated)	1%	?	-42%	19%	18µM*
COC(=O)[C@@H]1CC[C@H](C)[C@@H](c2ccc(C)cc2)N1C(=O)c1ccc(/C=N\O[C@@H](C)c2cc(-c3c(C)cc(C)cc3C)no2)cc1	9%[21 µM]	.	17%[10 µM]	9%[10 µM]	.
Cc1c(C(=O)Nc2ccc(Br)cc2)cnn1C	2%	-5%	40%	-6%	-18%
Cc1c(C(=O)OCC(=O)c2c(N)n(CC(C)C)c(=O)n(C)c2=O)oc2ccccc12	-2%[56.1 µM]	?	?	-8%	23µM*
CC(=O)Nc1ccc(NC(=O)CC2SC(=O)N(CC(=O)c3ccccc3)C2=O)cc1 (configuration not stated)	0%	18µM*	16%	-16%	21µM*
COCC(=O)N1CCc2ccc(NC(=O)c3ccc(C(F)(F)F)cc3)cc2C1	.	?	.	.	-26%
S=C(NNc1ccnc2cc(Cl)ccc12)Nc1ccc(Cl)cc1Cl	.	4.6µM*	0%	-21%	3.7µM*
Cc1c(NC(=O)c2ccc([N+](=O)[O-])o2)cccc1-c1nc2ncccc2o1	.	18µM*	?	?	?
CC1CCN(C(=O)Cn2c(=O)n(CCc3ccccc3)c(=O)c3ccccc32)CC1	5%	15µM*	2%	0%	16µM*
C=C1CCN([C@@H](Cc2ccccc2)C(=O)NCCCc2ccccc2)S(=O)(=O)c2ccccc21	.	23µM*	.	.	?
COc1ccc(NC(=S)NC23CN4CN(CN(C4)C2)C3)c(OC)c1	4%	?	2%	-3%	-4%
Cc1nc(SCC(=O)Nc2ccc3c(c2)OCCO3)c2oc3ccccc3c2n1	3%	-17%	0%	1%	?
